From PubChem BioAssay (NCI)
The panel holds about 83,000 compounds, 20% with a hit somewhere; the sample as a whole holds those more often.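 96-well plates, one dose, 48 hours. Percent growth reported; active if below 10.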 Calls of active or inactive are those of the source.

Assays:
Assay in all cases: NCI-60 one-dose screen, 48 h (100 = growth as untreated, 0 = no growth, -100 = all killed)
Details in all cases: 10 µM
T-47D breast = test system: T-47D breast
BT-549 breast = test system: BT-549 breast
MDA-MB-435 melanoma = test system: MDA-MB-435 melanoma
SW-620 colon = test system: SW-620 colon
MCF7 breast = test system: MCF7 breast
HCT-116 colon = test system: HCT-116 colon
HCC-2998 colon = test system: HCC-2998 colon
KM12 colon = test system: KM12 colon

Measured: growth

COc1ccc2c(c1)OC(N)=C(C#N)C2c1cc(OC)c(OC)c(OC)c1 (stereo not given)
active: BT-549 breast 5.64% | MDA-MB-435 melanoma -16.7% | HCT-116 colon 3.4% | KM12 colon -10.3%
inactive: T-47D breast 16.7% | SW-620 colon 17.1% | MCF7 breast 13.3% | HCC-2998 colon 15%

COc1ccc(-c2nc(-c3nc4ccc(C)cc4[nH]3)cc3c2[nH]c2ccccc23)cc1
inactive: T-47D breast 32.7% | BT-549 breast 71.7% | MDA-MB-435 melanoma 46% | SW-620 colon 81.4% | MCF7 breast 36.1% | HCT-116 colon 19.3% | HCC-2998 colon 48.9% | KM12 colon 21%

O=C(Nc1cc([N+](=O)[O-])c2[nH]c(=O)c3ccccc3c2c1)C(F)(F)F
inactive: T-47D breast 105% | BT-549 breast 86.5% | MDA-MB-435 melanoma 102% | SW-620 colon 64.5% | MCF7 breast 82% | HCT-116 colon 56.5% | HCC-2998 colon 89.3% | KM12 colon 87.2%

O=C(/C=C/c1cccc(B(O)O)c1)c1cccc(B(O)O)c1
inactive: T-47D breast 11.1%
active: BT-549 breast -91% | MDA-MB-435 melanoma 0.799% | SW-620 colon -41.3% | MCF7 breast 0.092% | HCT-116 colon -88.3% | HCC-2998 colon -86.4% | KM12 colon -64.4%

COc1ccc(-c2n[nH]nc2-c2cc(OC)c(OC)c(OC)c2)cc1
inactive: T-47D breast 21.9% | BT-549 breast 13.6% | SW-620 colon 19.7% | MCF7 breast 19.7% | HCC-2998 colon 14.2%
active: MDA-MB-435 melanoma 4.87% | HCT-116 colon 6.27% | KM12 colon 0.0603%

O=C(CN(C1CCCCC1)C1CCCCC1)Nc1ccc(S(=O)(=O)c2ccc(NC(=O)CN(C3CCCCC3)C3CCCCC3)cc2)cc1
active: T-47D breast -38.1% | BT-549 breast -85.3% | MDA-MB-435 melanoma -39.5% | SW-620 colon -48.4% | MCF7 breast -40.7% | HCT-116 colon -86.3% | HCC-2998 colon -37.4% | KM12 colon -28.6%

Cc1c(Cl)cccc1NC(=O)CN1CCOCC1
inactive: T-47D breast 96.1% | BT-549 breast 97.4% | MDA-MB-435 melanoma 98.7% | SW-620 colon 94.5% | MCF7 breast 98.1% | HCT-116 colon 97% | HCC-2998 colon 103% | KM12 colon 97.3%

O=C(Nc1nc(-c2ccccc2)nc2c1sc(=S)n2-c1ccccc1)C(F)(F)F
inactive: T-47D breast 71.1% | BT-549 breast 98.9% | MDA-MB-435 melanoma 99.8% | SW-620 colon 103% | MCF7 breast 87% | HCT-116 colon 78.8% | HCC-2998 colon 123% | KM12 colon 91.3%

O=C(NCCNC(=O)c1ccc(F)cc1)Nc1ccc(-n2cc(-c3ccncc3)c(-c3ccc(Cl)c(O)c3)n2)cc1
inactive: T-47D breast 30.1% | SW-620 colon 15.1%
active: BT-549 breast -24.5% | MDA-MB-435 melanoma -5.7% | MCF7 breast 3.7% | HCT-116 colon -24.2% | HCC-2998 colon -28.4% | KM12 colon 0.713%

O=C(CCCCCCC(=O)Nc1ccccc1)NO
active: T-47D breast -12.6% | MDA-MB-435 melanoma -22% | SW-620 colon -25.7% | MCF7 breast 9.87% | HCT-116 colon 4.45% | HCC-2998 colon 0.434%
inactive: BT-549 breast 53.9% | KM12 colon 14.4%

N#Cc1ccc(C(=O)CSc2nccc(Nc3ccc(C(=O)O)cc3)n2)cc1
inactive: T-47D breast 110% | BT-549 breast 103% | MDA-MB-435 melanoma 104% | SW-620 colon 104% | MCF7 breast 91.3% | HCT-116 colon 108% | HCC-2998 colon 100% | KM12 colon 105%

Cc1noc(C)c1CSc1ccccc1C(=O)N1CCN(c2cccc(C(F)(F)F)c2)CC1
inactive: T-47D breast 49.2% | BT-549 breast 61% | MDA-MB-435 melanoma 82.6% | SW-620 colon 86.5% | MCF7 breast 79.4% | HCT-116 colon 55.3% | HCC-2998 colon 93.6% | KM12 colon 79.2%

COc1cc2c(cc1NC(=O)C(Cl)Cl)-c1ccc(NC(=O)C(Cl)Cl)cc1C2
active: T-47D breast 3.05% | MDA-MB-435 melanoma -57.7% | SW-620 colon -11.6% | MCF7 breast -3.08% | HCT-116 colon -61% | HCC-2998 colon -98.5% | KM12 colon -65.5%
inactive: BT-549 breast 69.3%

CCNc1nc(C(F)(F)F)nc2c1sc(=S)n2-c1ccccc1
inactive: T-47D breast 73.9% | BT-549 breast 95.2% | MDA-MB-435 melanoma 113% | SW-620 colon 106% | MCF7 breast 96.4% | HCT-116 colon 94.3% | HCC-2998 colon 115% | KM12 colon 89.2%

OCC1OC(n2ccc3c(NO)ncnc32)C(O)C1O (stereo not given)
active: T-47D breast -18.9% | BT-549 breast -31.5% | MDA-MB-435 melanoma -54.5% | SW-620 colon -3.1% | MCF7 breast -0.414% | HCT-116 colon -33.1% | HCC-2998 colon -38.7% | KM12 colon -26.6%
